Test results reported in the supplement of paper PMC11150407.
Among all 3,000 compounds or so, about 45 (2%) showed an effect of 50% or more. This excerpt belongs to a sample that is enriched for strong results.

test system: MOLM1 and UCSD/AML1 (averaged); test: cell viability relative to DMSO control (POC); higher = less growth inhibition; settings: 1 µM; 72 h
Experimental: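 Primary viability screen in the 3q26 EVI1-high AML cell lines MOLM1 and UCSD/AML1, compounds at 1 uM for 72 h. ATP CellTiter-Glo read-out given as percent viable over DMSO control (POC), averaged over duplicates. This mapping covers the TimTec NDL-3000 natural derivative library, whose compounds are identified by TimTec catalogue codes (ST...).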

SMILES	cell viability [%]
CCOc1ccccc1C1CCCC2(O)CCN(CC(=O)NCc3ccco3)CC12 (configuration not stated)	99.5
O=C1CC(n2c(=O)oc3ccccc32)C2COC1O2 (configuration not stated)	14.7
CCC(O)/N=C/c1c(O)c(O)c(C(C)C)c2cc(C)c(-c3c(C)cc4c(C(C)C)c(O)c(O)c(/C=N/C(O)CC)c4c3O)c(O)c12 (configuration not stated)	88.9
Cc1ncnc2nc[nH]c12	3.11
O=c1[nH]c(=O)n(C2CC(O)C(CO)O2)cc1C(F)(F)F (configuration not stated)	29.6
CN(C)S(=O)(=O)Nc1ccc(S(=O)(=O)N2CCc3ccccc3C2)cc1	98.2
CCOC(=O)c1c(CSCc2ccccc2)n(-c2ccccc2)c2cc(Br)c(OC)cc12	110
Cc1[nH]c2ccccc2c1CCNC(=O)c1ccc(=O)[nH]c1	96.3
COc1cc(C(=O)Nc2ccc3c(c2)ncn3C)cc(OC)c1OC	19
CCOc1ccc2oc(=O)cc(CN3CCNCC3)c2c1	90.2
O=C(O)/C=C/c1ccc(Cl)c(Cl)c1	97.8
CN(C)c1ccc2cc3ccc(=[N+](C)C)cc-3oc2c1	3.15
COc1ccc(/C=C2\CCc3ccccc3C2=O)cc1	94
COc1cc(OC)cc(C(=O)Nc2ccccc2C(=O)Nc2ccccc2Cl)c1	95.1
COc1ccc(-c2cc(C(F)(F)F)nc(SC3CC(O)C4OCC3O4)n2)cc1OC (configuration not stated)	98.4
CC1(C(=O)O)CCC2(C)CCC3(C)C(=CC(=O)C4C5(C)CCC(OC6OC(C(=O)O)C(O)C(O)C6OC6OC(C(=O)O)C(O)C(O)C6O)CC5CCC43C)C2C1.CC1(C(=O)O)CCC2(C)CCC3(C)C(=CC(=O)C4C5(C)CCC(OC6OC(C(=O)O)C(O)C(O)C6OC6OC(C(=O)O)C(O)C(O)C6O)CC5CCC43C)C2C1.CC1(C(=O)O)CCC2(C)CCC3(C)C(=CC(=O)C4C5(C)CCC(OC6OC(C(=O)O)C(O)C(O)C6OC6OC(C(=O)O)C(O)C(O)C6O)CC5CCC43C)C2C1.[Fe] (configuration not stated)	91.5
Cc1ccccc1C(=O)OCC1CCCN2CCCCC12.O.O.O.O.O.O.O=[N+]([O-])O.O=[N+]([O-])O.[Co] (configuration not stated)	104
O=C(N/N=C/c1cc(N=Nc2cccc3ccccc23)ccc1O)c1ccc2c(c1)OCO2	64.5
CCOC(=O)/C=C1\NC(C)(C)Cc2cc3c(cc21)OCCO3	89.5

SMILES	cell viability [%]
CCc1ccc(-c2cc(-c3cc(OC)c(OC)c(OC)c3)[nH]c(=O)c2C#N)cc1	96.9
NC(=O)CC1CCCCN1 (configuration not stated)	126
N#CC1=C(N)Oc2cc(O)ccc2C1c1cccc(C(F)(F)F)c1 (configuration not stated)	22.1
O=c1cc(C(Cl)(Cl)Cl)oc2ccccc12	4.98
O=c1cc(-c2ccccc2Cl)oc2c(Br)cc(Cl)cc12	112
COc1cc(C(=O)Nc2ccc(CN3CCCC3)cc2)cc(OC)c1OC	87.4
COc1ccc(C(=O)c2sc(Nc3ccc(F)cc3)nc2N)cc1OC	101
O=c1cc(O)c2cc(Cl)ccc2o1	101
COc1ccc(OC)c(NC(=O)c2cc(OC)c(OC)c(OC)c2)c1	85.9
Cc1ccc(-n2c(SCc3cccc(Cl)c3)nc3c(=O)[nH]cnc32)cc1	114
COC(=O)c1c(C)n(CCOc2ccc(F)cc2)c2ccc(O)cc12	96.9
CCCCCOc1ccc(C2=NOC(=O)/C2=C\c2cc(Cl)ccc2O)cc1	92.3
CCN(CC)CCC(=O)c1ccc(OC)c(OC)c1	98.6
COc1ccc(/C=C/C(=O)c2ccccc2)cc1COc1ccc(Cl)cc1	106
COc1ccc(-c2cc(-c3ccc4c(c3)OCO4)[nH]c(=O)c2C#N)cc1	97.1
COc1ccc(C(=O)/C=C/c2ccccc2)c(O)c1	101
Cn1c(SCc2ccc(Cl)cc2)nc2c(=O)[nH]cnc21	90
COCCN1C(=O)/C(=C\c2cc(OC)c(OC)c(OC)c2)C(C(=O)OC)=C1C	101
